Test results from PubChem BioAssay (NCATS).
Results filed as inconclusive are left out. A call without a number means that no potency is given here. Active and inactive are the calls of the source. Calls follow the shape of the dose curve; as a rule, active = well fitted inhibition curve with a large enough effect; inconclusive = small, poorly fitted or top-dose-only effect; inactive = flat fitted curve, though single readings scatter. Peptide text beside a SMILES is read from it.

system: Zika virus NS2B-NS3 protease; experiment: Primary screen GU AMC qHTS for Zika virus inhibitors (AID 1347154); settings: Zika NS2B-NS3 unlinked protease, AMC fluorogenic substrate; series mostly up to 54.1 µM; also: nearly all actives have a fitted effect of over 70% in size
Outline: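 Fluorogenic AMC-substrate cleavage by noncovalent NS2B-NS3 protease complex (25 nM, pH 8.0 Tris buffer with Tween 20) followed for 15 minutes at room temperature (~20% conversion). Percent inhibition from ex340/em450 signal change, fitted by 4-parameter Hill equation.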
Potency is read from the fitted curve at half-maximal effect.

SMILES	Potency
COc1ccc(C2(C#N)CCC(C(=O)O)CC2)cc1OC1CCCC1 (stereo not drawn)	inactive
CN(C)[C@@H](CCOc1cccc2ccccc12)c1ccccc1	inactive
CCC(C)(Oc1ccc(C2(c3ccc(OC(C)(CC)C(=O)O)cc3)CCCCC2)cc1)C(=O)O (stereo not drawn)	inactive
CC(C)c1ccc2oc3nc(N)c(C(=O)O)cc3c(=O)c2c1	15.8 µM (active)
Cc1cccc(CN2CCN(C(c3ccccc3)c3ccc(Cl)cc3)CC2)c1 (stereo not drawn)	inactive
OC(CN1CCN(c2cccc(Cl)c2)CC1)C(c1ccccc1)c1ccccc1 (stereo not drawn)	inactive
CCOC(=O)C1=C[C@@H](OC(CC)CC)[C@H](NC(C)=O)[C@@H](N)C1	inactive
NC(=O)Cc1cccc(C(=O)c2ccccc2)c1N	inactive
COCCCOc1ccnc(CS(=O)c2nc3ccccc3[nH]2)c1C (stereo not drawn)	inactive
COc1cc2c(N3CCN(C(=O)Nc4ccc(OC(C)C)cc4)CC3)ncnc2cc1OCCCN1CCCCC1	inactive
O=C(O)c1cccc(-c2noc(-c3ccccc3F)n2)c1	inactive
CCCCCCCCCCCCCCCCCCCCCCO	inactive
CCCc1cc(=O)[nH]c(=S)[nH]1	inactive
CC(=O)O[C@H]1C(=O)[C@@]2(C)C([C@H](OC(=O)c3ccccc3)[C@]3(O)C[C@H](OC(=O)[C@H](O)[C@@H](NC(=O)c4ccccc4)c4ccccc4)C(C)=C1C3(C)C)[C@]1(OC(C)=O)CO[C@@H]1C[C@@H]2O (stereo partly drawn)	inactive
CC1Cc2ccccc2N1NC(=O)c1ccc(Cl)c(S(N)(=O)=O)c1 (stereo not drawn)	inactive
O=c1oc2cc(O)ccc2s1	inactive
Cc1ccc(C)c(OCCCC(C)(C)C(=O)O)c1	inactive
CN(C)CCc1c[nH]c2ccc(Cn3cncn3)cc12	inactive
COC(=O)[C@H](Cc1ccccc1)NC(=O)[C@@H](N)CC(=O)O (H-Asp-Phe-OMe)	inactive

SMILES	Potency
Cc1nccn1CC1CCc2c(c3ccccc3n2C)C1=O (stereo not drawn)	inactive
CC(C)(S)[C@@H](N)C(=O)O	inactive
CCOC(=O)c1c(C)n(C)c2ccc(O)cc12	inactive
COCCCN1CCC(NC(=O)c2cc(Cl)c(N)c3c2OCC3)CC1	inactive
CN1CCC(=C2c3ccccc3CCc3sccc32)CC1	inactive
COc1cc(Nc2c(C#N)cnc3cc(OCCCN4CCN(C)CC4)c(OC)cc23)c(Cl)cc1Cl	inactive
CC1=C(C)C(=O)C(C(CCCCCC(=O)O)c2ccccc2)=C(C)C1=O (stereo not drawn)	inactive
CN(C)C(=O)COC(=O)Cc1ccc(OC(=O)c2ccc(N=C(N)N)cc2)cc1	inactive
COC(=O)C1=C(C)NC(C)=C(C(=O)OC(C)C)C1c1cccc2nonc12 (stereo not drawn)	inactive
Cc1cc2c(s1)Nc1ccccc1N=C2N1CCN(C)CC1	inactive
O=P(O)(O)C(O)(Cn1ccnc1)P(=O)(O)O	inactive
CC(C)[C@H](N)C(=O)OCCOCn1cnc2c(=O)[nH]c(N)nc21	inactive
O=C(O)CCNC(=O)c1ccc(N=Nc2ccc(O)c(C(=O)O)c2)cc1	inactive
CCCCCCCCOc1ccccc1C(=O)Nc1ccc(C(=O)OCC[N+](C)(CC)CC)cc1	inactive
O=C(OC1C[C@H]2CC[C@@H](C1)[N+]21CCCC1)C(O)(c1ccccc1)c1ccccc1 (stereo partly drawn)	inactive
N=C(N)c1ccc2cc(OC(=O)c3ccc(N=C(N)N)cc3)ccc2c1	inactive
CCC1=C(C)CN(C(=O)NCCc2ccc(S(=O)(=O)NC(=O)NC3CCC(C)CC3)cc2)C1=O (stereo not drawn)	inactive
Cc1cc(=O)c2c(O)c3c(O)cc(=O)c4c3c3c(cc(O)c1c23)C(C)(C)C=4O	inactive
CC(C)c1nc(CN(C)C(=O)N[C@H](C(=O)N[C@@H](Cc2ccccc2)C[C@H](O)[C@H](Cc2ccccc2)NC(=O)OCc2cncs2)C(C)C)cs1	inactive
